Test results: the supplement of paper PMC11219838
A number with no mark means an inactive call.

Tested on: Meloidogyne hapla J2
Test: proportion of mobile M. hapla J2 relative to DMSO control (fraction of DMSO control); higher = more viable, less nematicidal, active = 0.7 or less
Conditions: 60 µM; 5 days; temperature: 20 °C
Experimental: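 DODA library (846 commercial 1,3,4- and 1,2,4-oxadiazole compounds plus commercial nematicide controls) screened at a single dose of 60 µM (0.6% DMSO) in 96-well plates, two biological replicates. Read-outs: C. elegans N2 L1 survival/reproduction score at day 6, 20 °C (0: 0-10 worms, 1: 11-20, 2: 21-50, 3: >50, 4: overgrown/starved). C. elegans daf-2 dauer, D. dipsaci and M. hapla J2 mobility at day 5, 20 °C, and P. penetrans mobility at day 5, 20 °C, each relative to DMSO controls. M. hapla egg hatching at day 12, 25 °C, relative to the mean of 8 DMSO wells on the same plate.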

Compound | proportion of mobile M. hapla J2
CC(C)C(=O)Nc1ccccc1-c1nc(-c2ccccc2)no1 | 0.957
Cc1cccc(-c2noc(-c3cccc(Cl)c3)n2)c1 | 1
Brc1ccc(-c2noc(-c3ccc(Br)o3)n2)o1 | 0.949
Cn1c(SCc2nc(-c3cccs3)no2)nnc1-c1ccco1 | 0.932
COc1cccc(-c2noc(-c3c(F)cccc3F)n2)c1 | 0.953
Clc1ccc(OCc2nc(-c3ccc4c(c3)OCO4)no2)cc1 | 0.932
CC(=O)Nc1c(C)ccc(CNC(=O)CSc2nnc(-c3ccc(C(C)(C)C)cc3)o2)c1C | 0.88
Cc1cccc(-c2nnc(SCC(=O)Nc3ccc(Br)c(C)c3C)o2)c1 | 1
Cc1ccccc1-c1noc(COc2ccc(Cl)cc2Cl)n1 | 1.02
Brc1ccc(-c2nnc(SCc3ccccc3)o2)cc1 | 1.04
c1ccc2cc(-c3nc(-c4ccncc4)no3)ccc2c1 | 0.994
CNC(=O)c1ccccc1-c1nc(-c2ccc(F)cc2)no1 | 0.987
CCn1c(SCc2nnc(-c3ccccc3)o2)nnc1-c1ccco1 | 0.948
Cc1cc(Cl)ccc1NC(=O)CSc1nnc(-c2ccncc2)o1 | 0.974
Clc1ccc(OCc2nc(-c3cccnc3)no2)c(Cl)c1 | 0.998
N#Cc1ccc(CSc2nnc(-c3ccncc3)o2)cc1 | 0.972
CCc1nnc(NC(=O)CSc2nnc(-c3ccc(Cl)cc3Cl)o2)s1 | 0.875
CCCc1nnc(CSc2nnc(-c3ccc(Cl)cc3)o2)o1 | 0.983
Cc1ccc(NC(=O)CSc2nnc(-c3ccco3)o2)cc1Cl | 0.96
Fc1cccc(Cl)c1CSc1nnc(-c2ccccc2Cl)o1 | 0.988

Compound | proportion of mobile M. hapla J2
COc1cccc(OCc2nc(-c3cccc(C)c3)no2)c1 | 0.866
COc1cccc(-c2noc(-c3ccc(Cl)cc3)n2)c1 | 0.983
C=CCOc1cccc(-c2nc(-c3cccnc3)no2)c1 | 1.03
COc1cccc(-c2nc(-c3ccc(Br)cc3)no2)c1 | 0.997
CCOc1ccccc1-c1nc(-c2ccc(Br)cc2)no1 | 0.916
Cc1ccccc1OCc1nc(-c2ccc3c(c2)OCO3)no1 | 0.878
CC(C)c1ccc(NC(=O)CSc2nnc(-c3ccc(Br)cc3)o2)cc1 | 1.03
Cc1ccc(OCc2nc(-c3ccc(Cl)cc3)no2)cc1C | 1.05
Cc1cc(OCc2nc(-c3ccncc3)no2)cc(C)c1Br | 1.03
Cc1ccc(-c2noc(-c3cccc(Br)c3)n2)cc1 | 1.04
Clc1cccc(OCc2nc(-c3ccncc3)no2)c1 | 0.85
O=C(Nc1ccccc1-c1nc(-c2ccncc2)no1)c1ccccc1Cl | 0.979
Fc1ccc(-c2noc(COc3ccccc3)n2)cc1 | 1.07
O=C(CSc1nnc(-c2ccccc2)o1)NC1CC2CCC1C2 (stereo not given) | 0.795
Cc1ccc(OCc2nc(-c3ccccc3Cl)no2)cc1C | 1.04
O=C(Nc1ccccc1-c1nc(-c2cccnc2)no1)c1ccccc1Cl | 0.983
CCNC(=O)c1ccccc1-c1nc(-c2ccc(F)cc2)no1 | 0.998
Cn1c(SCc2nc(-c3ccc(Br)cc3)no2)nnc1-c1ccco1 | 0.835
CCCCc1nc(-c2ccc(-c3ccc(C)cc3)nc2OC)no1 | 0.843
CCOc1ccc(-c2nc(-c3ccccc3C)no2)cc1 | 0.692 (active)
